Data on 9 compounds can be found in PubChem BioAssay (Tox21).

Assay [1] can be described thus: qHTS assay to identify small molecule antagonists of the constitutive androstane receptor (CAR) signaling pathway - cell viability counter screen (AID 1224837). Note: series mostly up to about 92 µM; nearly all actives have a fitted effect of over 45% in size. Put shortly:
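Using CellTiter-Fluor, viability is scored in HepG2 cells stably carrying hCAR and a 2.2kb CYP2B6 reporter after 23 hr compound exposure across 15 concentrations, with CITCO present at 50 nM.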
For orientation: Quantitative high-throughput screening tests each substance at several concentrations.

Assay [2] concerns the target Nuclear receptor subfamily 1 group I member 3 (Homo sapiens) (UniProt Q14994). Nature of the assay: qHTS assay to identify small molecule antagonists of the constitutive androstane receptor (CAR) signaling pathway (AID 1224838).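 Note: HepG2 cells stably expressing hCAR with CYP2B6 luciferase reporter stimulated by CITCO; nearly all actives have a fitted effect of over 40% in size.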 An outline of the steps:
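Reporter luminescence was quantified after 24 h exposure of hCAR/CYP2B6-2.2kb double-stable HepG2 cells to compounds at 15 concentrations in the presence of 50 nM CITCO final.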

Assay [3] has the same target. Nature of the assay: qHTS assay to identify small molecule agonists of the constitutive androstane receptor (CAR) signaling pathway (AID 1224839).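 Note: HepG2 cells stably carrying human CAR and a CYP2B6 luciferase reporter; series mostly up to about 92 µM; nearly all actives have a fitted effect of over 15% in size.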 An outline of the steps: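 Cells were plated and incubated 4 hrs, then dosed with compounds at 15 concentrations. PK11195 was added to 0.75 uM final. After 24 hrs at 37 C, luciferase luminescence was measured.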
Assay [4] in a line: qHTS assay to identify small molecule antagonists of the estrogen related receptor signaling pathway with the pleiotropic PPARgamma coactivator (PGC) from Tox21 10K library - cell viability counter screen (AID 1224840; active = well fitted cell-killing curve with a large enough effect in the repeat runs, not every such curve was filed as active; note: nearly all actives have a fitted effect of over 40% in size). An outline of the steps: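 Here the PGC/ERR cells serve as a cytotoxicity control: they are exposed to compounds for 17.5 hours at 37 C, and live-cell signal is quantified using CellTiter-Fluor fluorescence.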

Assay [5] has as its target Thyrotropin receptor (Homo sapiens) (UniProt P16473). Put plainly: qHTS assay to identify small molecule agonists of the thyroid stimulating hormone receptor (TSHR) signaling pathway (AID 1224843; calls by dose curve; note: nearly all actives have a fitted effect of over 45% in size). An outline of the steps: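 TSHR-HEK293 cells in agonist mode, 30 min room-temperature step, then cAMP measured by competitive HTRF (cAMP-d2 with anti-cAMP cryptate) after 1 h at room temperature. Tested at 15 concentrations in triplicate.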

Assay [6] can be described thus: qHTS assay to identify small molecule agonists of the hypoxia (HIF-1) signaling pathway - cell viability counter screen (AID 1224844; calls by dose curve; note: nearly all actives have a fitted effect of over 50% in size). An outline of the steps: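 Multiplexed with the HRE beta-lactamase assay, this viability read used CellTiter-Glo luminescence (30 min, RT) on HRE-bla ME-180 cells treated 17 hrs with compounds in 0.5% dialyzed FBS medium.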
A short description of assay [7]: qHTS assay to identify small molecule agonists of the hypoxia (HIF-1) signaling pathway (AID 1224846; active = well fitted activation curve with a large enough effect in the signal ratio in the repeat runs, not every such curve was filed as active; the % refers to the signal ratio). Put shortly:
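Hypoxia-pathway activation was scored as increased beta-lactamase from an HRE-controlled reporter in ME-180 cells; plated at 2,000 cells per well with 0.5% dialyzed FBS, they were exposed 17 hrs to compounds and then given CCF4-AM.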

Assay [8] in a line: qHTS assay to identify small molecule agonists of H2AX - cell viability counter screen (AID 1224847; calls by dose curve; note: top concentration of the series differs between compounds; nearly all actives have a fitted effect of over 30% in size). An outline of the steps:
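Cytotoxicity counter screen in wild-type CHO-K1 cells: a 3 hr compound treatment at 37C across 15 concentrations, followed by CellTiter-Glo luminescence to gauge viable cells.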

A short description of assay [9]: qHTS RealTime-Glo MT Cell Viability Assay in HepG2 cells - 24 hour (AID 1224867). Note: nearly all actives have a fitted effect of over 50% in size. An outline of the steps:
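HepG2 cells (600/well) were dispensed with RealTime-Glo reagents, incubated 5 h at 37 °C, then treated with compounds in DMSO for up to 40 h. Nonlytic NanoLuc luminescence reflecting viable cells was read at each stated time point.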

A short description of assay [10]: qHTS RealTime-Glo MT Cell Viability Assay in HEK293 cells - 32 hour (AID 1224868). Note: top concentration of the series differs between compounds; nearly all actives have a fitted effect of over 50% in size. An outline of the steps: (§1)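 HEK293 cells seeded with NanoLuc/prosubstrate reagent, rested 5 h at 37 C, then dosed and kept at 37 C up to 40 h. Nonlytic real-time luminescence from viable cells read at 0, 8, 16, 24, 32 and 40 h.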
Assay [11] is described as follows: A CellTox Green Cytotoxicity Assay to monitor cytotoxicity in HEK293 cells - 0 hour (AID 1224869). Note: nearly all actives have a fitted effect of over 50% in size. Put shortly:
(§2)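 Seeding of HEK293 cells together with cytotoxicity dye preceded a 5 h incubation at 37 C/5% CO2. Test compounds in DMSO were then added and fluorescence monitored across 40 h.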

Assay [12] can be described thus: A CellTox Green Cytotoxicity Assay to monitor cytotoxicity in HEK293 cells - 40 hour (AID 1224871). Note: nearly all actives have a fitted effect of over 45% in size. Note: potency is the fitted concentration of half-maximal effect. Put shortly:
as §2

A short description of assay [13]: qHTS RealTime-Glo MT Cell Viability Assay in HEK293 cells - 16 hour (AID 1224872). An outline of the steps: as §1
A short description of assay [14]: qHTS RealTime-Glo MT Cell Viability Assay in HepG2 cells - 8 hour (AID 1224873). Note: nearly all actives have a fitted effect of over 55% in size. Put shortly:
(§3)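 HepG2 cells (600/well) mixed with RealTime-Glo MT reagent, settled 5 h at 37 C/5% CO2 before compound addition. Nonlytic NanoLuc luminescence from viable-cell prosubstrate reduction read repeatedly during 40 h treatment at 37 C.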

Assay [15] is described as follows: qHTS RealTime-Glo MT Cell Viability Assay in HepG2 cells - 40 hour (AID 1224870). Note: nearly all actives have a fitted effect of over 50% in size. An outline of the steps: as §3
Assay [16] can be described thus: qHTS assay to identify small molecule agonists of H2AX (AID 1224845; active = well fitted activation curve with a large enough effect in the signal ratio in the repeat runs, not every such curve was filed as active; the % refers to the signal ratio). Put shortly: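 Wild-type CHO-K1 cells, plated overnight, exposed 3hr at 37C to 15 concentrations (0.76% DMSO final). Lysed, then HTRF anti-pH2AX (S139) cryptate and anti-H2AX-d2 antibodies, 24 hr room temperature; 665/620 nm emission read.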

Several values for one entry are separate records, joined by “and”; a condition that tells them apart may be missing. Identical values can stand only once. Inconclusive results are not listed. More than one record can exist for a structure, and the calls need not agree. Activity calls are given as the source filed them. Unless noted, calls come from the whole dose curve; as a rule, active = well fitted curve in the direction sought with a large enough effect in the repeat runs; inconclusive = weak or mixed curves; inactive = no such curve, though single readings can be large; an effect the other way counts as inactive or inconclusive.

Chain of Thyrotropin receptor (Homo sapiens) (P16473 whole entry, looked up): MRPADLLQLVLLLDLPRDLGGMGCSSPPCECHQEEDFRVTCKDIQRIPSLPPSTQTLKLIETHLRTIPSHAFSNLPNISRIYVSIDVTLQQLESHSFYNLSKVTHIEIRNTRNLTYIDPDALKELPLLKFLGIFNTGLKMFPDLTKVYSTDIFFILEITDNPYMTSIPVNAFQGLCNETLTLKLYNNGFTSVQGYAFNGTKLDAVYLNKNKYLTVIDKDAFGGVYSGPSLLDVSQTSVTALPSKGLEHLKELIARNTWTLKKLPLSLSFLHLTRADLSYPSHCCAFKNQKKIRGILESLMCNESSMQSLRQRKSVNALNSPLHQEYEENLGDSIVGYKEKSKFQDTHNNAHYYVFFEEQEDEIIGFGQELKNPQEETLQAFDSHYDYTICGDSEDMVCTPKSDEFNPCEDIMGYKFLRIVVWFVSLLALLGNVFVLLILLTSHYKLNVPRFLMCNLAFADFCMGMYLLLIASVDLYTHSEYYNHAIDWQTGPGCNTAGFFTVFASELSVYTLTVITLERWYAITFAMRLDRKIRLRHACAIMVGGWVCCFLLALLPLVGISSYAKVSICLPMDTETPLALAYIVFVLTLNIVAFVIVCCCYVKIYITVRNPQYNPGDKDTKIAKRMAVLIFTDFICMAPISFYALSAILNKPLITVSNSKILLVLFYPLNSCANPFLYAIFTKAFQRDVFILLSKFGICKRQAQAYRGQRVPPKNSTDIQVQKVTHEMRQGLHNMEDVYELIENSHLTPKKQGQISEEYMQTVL
Chain of Nuclear receptor subfamily 1 group I member 3 (Homo sapiens) (Q14994 whole entry, looked up): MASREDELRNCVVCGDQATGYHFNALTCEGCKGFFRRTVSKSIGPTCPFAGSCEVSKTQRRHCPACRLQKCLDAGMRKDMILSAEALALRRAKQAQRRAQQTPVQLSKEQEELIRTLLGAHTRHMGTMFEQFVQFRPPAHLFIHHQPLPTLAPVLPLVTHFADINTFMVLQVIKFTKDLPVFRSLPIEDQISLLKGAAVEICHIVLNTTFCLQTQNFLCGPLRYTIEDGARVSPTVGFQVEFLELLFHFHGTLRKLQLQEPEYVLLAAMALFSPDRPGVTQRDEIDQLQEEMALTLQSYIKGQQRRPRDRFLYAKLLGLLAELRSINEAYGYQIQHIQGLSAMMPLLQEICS

`NCC(O)c1ccc(O)cc1` (stereo not given): the Potency result in [1], in assay [2], in [3], in assay [4], in assay [5] and in assay [6] was “inactive” throughout. The Potency result in assay [8], in assay [10], in [11] and in assay [12] was “inactive” each time. Besides, the result in [7], in assay [9], in [13] and in [14] was inactive.
On to `CC(Br)C(=O)O` (stereo not given), for which the Potency entry in assay [1], in [2], in assay [3], in assay [4], in assay [5] and in [6] was “inactive” in each case. Also, the Potency result in assay [8], in assay [10], in assay [11] and in assay [12] was “inactive” in each case. Also, the compound was called inactive in assay [7], in [9], in assay [15] and in assay [13].
Consider `NCCc1ccc(O)cc1`, for which the Potency entry in assay [1], in assay [2], in assay [3], in [4], in assay [5] and in [6] was “inactive” each time. In addition, the Potency result in assay [16], in assay [8], in [10], in assay [11] and in assay [12] was “inactive” throughout. For the same compound, the compound was classed as inactive in assay [9], in assay [15] and in assay [13].
With `O=Cc1cccc(Oc2ccccc2)c1`, the Potency entry in assay [1], in [2], in assay [3], in assay [4], in assay [5] and in assay [6] was “inactive” in each case. Further, the Potency entry in assay [16], in assay [8], in [10], in assay [11] and in [12] was “inactive” in each case. The compound was called inactive in [7], in [9], in [13] and in assay [14].
Take `[O-][Cl+2]([O-])O`: the Potency result in assay [1], in assay [2], in assay [3], in assay [4], in assay [5] and in assay [6] was “inactive” in each case. Moreover, the Potency result in assay [16], in assay [10], in [11] and in [12] was “inactive” each time. For the same compound, the call in [7], in [9], in [15], in assay [13] and in assay [14] was inactive.
Consider `COC(=O)NC(=S)Nc1ccccc1NC(=S)NC(=O)OC`, for which the Potency result in [1], in assay [2], in [3], in assay [4], in assay [5] and in assay [6] was “inactive” each time. Further, the Potency result in assay [8], in assay [10], in assay [11] and in [12] was “inactive” throughout. Further, the result in assay [7], in assay [9], in assay [13] and in assay [14] was inactive.
Turning to `c1cc2c3c(cccc3c1)CC2`, the Potency result in assay [1], in assay [2], in [3], in assay [4], in assay [5] and in [6] was “inactive” throughout. Moreover, the Potency entry in [16], in [8], in assay [10] and in assay [11] was “inactive” each time. The call in [7], in assay [9], in assay [13] and in [14] was inactive. Further, the Potency entry in assay [12] was “inactive and 43.6 µM (active)”.
As for `c1ccc2c(c1)Oc1ccccc1O2`, the Potency result in [1], in assay [2], in [3], in assay [4], in assay [5] and in assay [6] was “inactive” throughout. Further, the Potency entry in [16], in [10], in assay [11] and in assay [12] was “inactive” in each case. In addition, the compound was classed as inactive in [7], in assay [9], in assay [15] and in [13].
As to `Cc1[nH]c(=O)n(C(C)(C)C)c(=O)c1Cl`, the Potency result in assay [1], in assay [2], in assay [3], in [4], in assay [5] and in assay [6] was “inactive” in each case. Moreover, the Potency result in assay [8], in assay [10], in assay [11] and in assay [12] was “inactive” throughout. Moreover, the outcome in assay [7], in assay [9], in assay [15], in assay [13] and in assay [14] was inactive.
